# Measurements from PubChem BioAssay AID777 (Sanford-Burnham Center for Chemical Genomics, 2007).
# About 19,000 (20%) of roughly 96,000 compounds were called active. Only a sample is shown. Unmarked numbers belong to inactive results.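 How the source made its calls: active means blocking of liver enzyme CYP2C9 beyond about 50% at 5 µM (limit read from the data); inactive means the rest.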
# Target: Cytochrome P450 2C9 (Homo sapiens) (UniProt P11712)
# Test: blockers of cytochrome P450 2C9 activity – biochemical, luminescence, ADME assay, primary screen (AID 777)
# Conditions: CYP2C9 Supersomes, luciferin-H conversion, at 5 µM, hits give high values
# Sequence of Cytochrome P450 2C9 (Homo sapiens) (P11712 whole entry, looked up): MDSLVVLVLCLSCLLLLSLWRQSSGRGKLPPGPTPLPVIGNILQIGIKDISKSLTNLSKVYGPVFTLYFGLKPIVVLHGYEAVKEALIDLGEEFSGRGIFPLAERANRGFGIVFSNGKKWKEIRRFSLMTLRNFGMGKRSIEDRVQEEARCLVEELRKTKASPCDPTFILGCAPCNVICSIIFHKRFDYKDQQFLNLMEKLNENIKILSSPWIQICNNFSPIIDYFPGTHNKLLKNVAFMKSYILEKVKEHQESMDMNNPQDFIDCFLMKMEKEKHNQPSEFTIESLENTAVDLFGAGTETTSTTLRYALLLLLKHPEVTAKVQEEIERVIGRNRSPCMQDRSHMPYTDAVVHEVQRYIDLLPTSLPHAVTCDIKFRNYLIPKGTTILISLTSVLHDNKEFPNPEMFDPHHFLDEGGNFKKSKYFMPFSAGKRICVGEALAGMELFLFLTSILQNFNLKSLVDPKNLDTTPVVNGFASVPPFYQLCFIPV
row,Structure (SMILES),inhibition
1,Cc1ccc(OCCCC(=O)N2CCOCC2)c(C)c1,4%
2,Cc1ccc(C(C(=O)NCc2ccco2)N(CC2CCCO2)C(=O)Cn2nnc3ccccc32)cc1 (stereo not drawn),14.4%
3,O=C(Cc1nn[nH]n1)NCCC1=CCCCC1,-1.8%
4,CCn1cc(C(=O)NCc2ccc(OC)cc2OC)c(=O)c2ccc(C)nc21,15.3%
5,COc1ccccc1Cc1nc(-c2ccc(C)cc2)no1,7.1%
6,Cc1ccccc1-c1nnc(SCC(=O)NCc2ccc3c(c2)OCO3)n1C,88.6% (active)
7,COc1ccc(C2=NOC(C(=O)NCc3ccco3)C2)cc1OC (stereo not drawn),-31.2%
8,CC(=O)c1ccc(Oc2cc(C)nc(-n3nc(C)cc3C)n2)cc1,-5%
9,Cc1ccc(SCc2cc(=O)[nH]c(N3CCCCC3)n2)cc1,14.9%
10,CC1(C)CN=C(N2CCN(c3ncnc4sc5c(c34)CCCC5)CC2)S1,39.4%
11,COc1ccccc1C(=O)Nc1nc2nc(-c3ccccc3)cc(=O)n2[nH]1,42%
12,Cc1cc(C)nc(SC(C)C(=O)N/N=C/c2cccs2)n1 (stereo not drawn),41.1%
13,Cc1ccc(/C=N/NC(=O)c2sccc2OCc2ccc(F)cc2)cc1,17.4%
14,NNC(=O)C1CCCn2c1nc1sc3c(c1c2=O)CCCC3 (stereo not drawn),21.6%
15,CC(C)(C)n1nnnc1C(c1ccc(F)cc1)N1CCN(Cc2ccc3c(c2)OCO3)CC1 (stereo not drawn),30.9%
16,O=C(C1CCCO1)N1CCC(c2nc3ccccc3[nH]2)CC1 (stereo not drawn),-3.1%
17,CSc1ccccc1C(=O)Nc1cccc(C(C)=O)c1,27.8%
18,COc1cccc(NC(=O)C2CCCN2C(=O)OCc2ccccc2)c1 (stereo not drawn),15.8%
19,COc1ccc(-c2nnc(SCC(=O)c3cccs3)o2)c(OC)c1,16.1%
20,CCOC(=O)c1c(C)[nH]c(C)c1C(=O)CSc1nc(N)cc(N)n1,-35.6%
21,Cc1nc(NC(=O)CN(C)S(=O)(=O)c2ccc(Cl)cc2)sc1C,61.3% (active)
22,CCOC(=O)C1CCCCN1Cc1ccc(OC)c(OC)c1OC (stereo not drawn),29.7%
23,CCC1(C)Cc2c(sc3[nH]c(=S)n(Cc4ccccc4)c(=O)c23)CO1 (stereo not drawn),34.5%
24,CCCOC(=O)CC1C(=O)NCCN1Cc1ccc(F)cc1 (stereo not drawn),6.4%
25,Cc1noc(NS(=O)(=O)c2ccc(N/C=C/C(=O)c3ccccc3)cc2)c1C,93.9% (active)
26,COc1cc(/C=C(/NC(=O)c2ccccc2)C(=O)Nc2cccc(O)c2)c([N+](=O)[O-])cc1OC,16.6%
27,O=c1c2cc3c(=O)n(CC4CCCO4)c(=O)c3cc2c(=O)n1CC1CCCO1 (stereo not drawn),3.8%
28,CCOc1ccc(Nc2oc(Cc3ccccc3)nc2C#N)cc1,78.1% (active)
